Active and inactive are the calls of the source.

Experiment [1] can be described thus: optical density shifts of acrAB sulA E. coli – strain DRC41, OD650, 48 h, E. coli filamentation inducer project, primary screen (AID 1152).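 Also: E. coli MC1000 strain DRC41 lacking acrAB efflux pump and sulA.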 To be noted: higher = more signal, called active from +8 up or from −8 down.
Experiment [2] can be described thus: probe aLefty1 binding on compound microarray – biochemical, small-molecule microarray, 635/667 nm fluorescence, primary screen (AID 1153).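 Also: score merges spot fluorescence with signal-to-noise ratio from the scanned slide images.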 Conditions: higher = more signal.
Experiment [3] in a line: plasmodial surface anion channel blockers, osmotic lysis – cell-based, P. falciparum Indochina, OD700, 1 h, primary screen (AID 1154). To be noted: P. falciparum Indochina infected RBC osmotic lysis, higher = more signal, called active from +8 up or from −8 down.
A short description of experiment [4]: plasmodial surface anion channel blockers, osmotic lysis – cell-based, P. falciparum Indochina, OD700, 2 h, primary screen (AID 1155).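 Also: lysis reports solute entry through the parasite surface anion channel PSAC.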 Conditions: P. falciparum Indochina infected erythrocytes, higher = more signal, called active from +8 up or from −8 down.
The nature of experiment [5]: changes in parasitized red cell lysis, either direction – P. falciparum Indochina, OD700, 3 h, PSAC antagonist project, primary screen (AID 1156). To be noted: P. falciparum-infected erythrocytes, osmotic lysis, higher = more signal, called active from +8 up or from −8 down.
Experiment [6] in a line: plasmodial surface anion channel blockers, osmotic lysis – cell-based, P. falciparum Indochina, OD700, 18 h, primary screen (AID 1157). To be noted: P. falciparum Indochina infected erythrocytes, osmotic lysis OD700, 18 h; higher = more signal, called active from +8 up or from −8 down.
Experiment [7] is described as follows: S6 kinase pathway phospho-S6 level changes – cell-based, A549, cytoblot, luminescence, serum-stimulated, primary screen (AID 1158).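 Also: serum-stimulated A549 lung adenocarcinoma cells; signal is phosphorylated S6 detected by cytoblot immunostaining with HRP secondary.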 Conditions: 5 h, higher = more signal.
Experiment [8] deals with NADPH oxidase 2 (Homo sapiens) (UniProt P04839). The experiment is described as follows: compounds shifting NOX2 Amplex Red fluorescence – cell-based, HEK293-NOX2, PMA-stimulated, NOX inhibitor project, primary screen (AID 1159). Also: test concentration not given here. Conditions: 45 min, higher = more signal, called active from +8 up or from −8 down.
Sequence of NADPH oxidase 2 (Homo sapiens) (P04839 whole entry, looked up): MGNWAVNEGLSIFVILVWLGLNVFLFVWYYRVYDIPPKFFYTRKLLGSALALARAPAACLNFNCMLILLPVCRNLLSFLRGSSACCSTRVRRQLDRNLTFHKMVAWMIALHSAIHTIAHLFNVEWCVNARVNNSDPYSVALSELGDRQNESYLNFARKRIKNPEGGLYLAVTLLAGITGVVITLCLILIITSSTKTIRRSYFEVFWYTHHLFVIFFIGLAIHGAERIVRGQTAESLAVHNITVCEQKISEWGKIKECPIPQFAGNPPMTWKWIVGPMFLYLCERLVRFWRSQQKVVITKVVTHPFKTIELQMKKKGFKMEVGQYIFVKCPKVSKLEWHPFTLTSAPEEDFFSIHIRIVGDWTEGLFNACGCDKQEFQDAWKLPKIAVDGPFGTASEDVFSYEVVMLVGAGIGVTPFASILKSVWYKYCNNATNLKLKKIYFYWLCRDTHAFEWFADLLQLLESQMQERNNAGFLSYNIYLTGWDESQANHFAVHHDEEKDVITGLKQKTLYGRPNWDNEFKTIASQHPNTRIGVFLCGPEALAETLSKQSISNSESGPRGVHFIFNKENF
For experiment [9], the target named is NADPH oxidase 4 (Homo sapiens) (UniProt Q9NPH5). The experiment in a line: compounds shifting NOX4 Amplex Red fluorescence – cell-based, HEK293-NOX4, tetracycline-induced, NOX inhibitor project, primary screen (AID 1160). To be noted: HEK293-NOX4, Amplex Red H2O2 fluorescence, 45 min; higher = more signal, called active from +8 up or from −8 down.
Sequence of NADPH oxidase 4 (Homo sapiens) (Q9NPH5 whole entry, looked up): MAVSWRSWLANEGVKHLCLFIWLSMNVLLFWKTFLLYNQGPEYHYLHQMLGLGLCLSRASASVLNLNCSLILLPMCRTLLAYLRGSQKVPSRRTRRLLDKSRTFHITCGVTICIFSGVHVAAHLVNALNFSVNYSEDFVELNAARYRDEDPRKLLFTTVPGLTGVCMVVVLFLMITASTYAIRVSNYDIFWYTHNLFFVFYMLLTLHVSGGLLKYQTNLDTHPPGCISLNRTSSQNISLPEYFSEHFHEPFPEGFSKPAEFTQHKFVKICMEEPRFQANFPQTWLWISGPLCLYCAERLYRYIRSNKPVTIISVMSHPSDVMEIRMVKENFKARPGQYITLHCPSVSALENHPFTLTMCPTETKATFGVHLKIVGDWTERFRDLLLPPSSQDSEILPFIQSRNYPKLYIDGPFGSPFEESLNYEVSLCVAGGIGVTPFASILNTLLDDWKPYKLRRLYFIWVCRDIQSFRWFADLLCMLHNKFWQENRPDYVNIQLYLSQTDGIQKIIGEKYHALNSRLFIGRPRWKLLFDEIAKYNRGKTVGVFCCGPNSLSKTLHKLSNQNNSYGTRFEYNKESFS
The target of experiment [10] is NADPH oxidase 5 (Homo sapiens) (UniProt Q96PH1). The experiment in a line: compounds shifting NOX5 Amplex Red fluorescence – cell-based, HEK293-NOX5, NOX inhibitor project, primary screen (AID 1161). To be noted: HEK293-NOX5, ionomycin, 45 min, higher = more signal.
Sequence of NADPH oxidase 5 (Homo sapiens) (Q96PH1 whole entry, looked up): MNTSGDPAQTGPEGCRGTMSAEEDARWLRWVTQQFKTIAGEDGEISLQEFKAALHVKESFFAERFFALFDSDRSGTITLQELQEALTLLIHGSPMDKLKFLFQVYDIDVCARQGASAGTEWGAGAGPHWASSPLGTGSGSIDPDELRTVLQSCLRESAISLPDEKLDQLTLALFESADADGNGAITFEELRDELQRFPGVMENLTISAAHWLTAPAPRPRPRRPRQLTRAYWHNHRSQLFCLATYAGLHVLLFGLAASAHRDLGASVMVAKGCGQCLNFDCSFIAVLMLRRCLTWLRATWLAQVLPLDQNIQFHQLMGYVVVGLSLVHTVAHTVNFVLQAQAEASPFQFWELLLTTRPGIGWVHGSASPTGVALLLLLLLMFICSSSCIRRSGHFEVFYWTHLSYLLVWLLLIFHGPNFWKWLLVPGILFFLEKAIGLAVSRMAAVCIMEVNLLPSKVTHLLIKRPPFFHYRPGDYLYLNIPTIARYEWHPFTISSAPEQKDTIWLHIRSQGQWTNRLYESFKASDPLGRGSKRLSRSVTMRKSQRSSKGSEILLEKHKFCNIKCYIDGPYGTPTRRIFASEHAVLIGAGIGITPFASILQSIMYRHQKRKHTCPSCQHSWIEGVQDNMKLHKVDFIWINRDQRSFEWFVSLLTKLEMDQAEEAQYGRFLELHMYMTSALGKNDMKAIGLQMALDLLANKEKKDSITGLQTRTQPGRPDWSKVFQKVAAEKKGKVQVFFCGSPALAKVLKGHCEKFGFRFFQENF

For the compound `C=CCNC(=O)[C@@H]1[C@H]2C(=O)O[C@H](c3ccccc3)[C@H](c3ccccc3)N2[C@H](c2ccc(OCCO)cc2)[C@@]12C(=O)Nc1ccc(C#CCNC(N)=O)cc12`, the z-score was -0.582 (inactive) in experiment [1]; 2.55 (inactive) in [3]; 0.268 (inactive) in [4]; 0.422 (inactive) in experiment [5]; -0.0239 (inactive) in experiment [6]; 0.386 in experiment [7]. In addition, the z-score in experiment [8] was 1.88 (inactive); in [9], 1.2 (inactive); in experiment [10], -0.268. In [2], this compound registered a composite z-score of 0.124.

Regarding `COC(=O)[C@@]1(Cc2ccc(F)cc2)[C@H]2c3cc(C(=O)N(C)C)n(Cc4cccc5ccccc45)c3C[C@H]2CN1C(=O)c1ccccc1`, the z-score was -1.92 (inactive) in [1]; 8.44 (active) in [3]; 1.29 (inactive) in [4]; 1.07 (inactive) in [5]; 1.28 (inactive) in experiment [6]; -0.779 in experiment [7]. The z-score in experiment [8] is 0.105 (inactive); in experiment [9], -3.8 (inactive); in experiment [10], 0.592. Further, in [2], the composite z-score was 0.0568.

For the compound `C=C(C(=O)CC[C@H](OC(=O)c1ccccc1-c1ccccc1C(=O)O)c1ccc(OCCO)cc1)C(C)C`, the z-score is -0.0716 (inactive) in experiment [1]; 11.6 (active) in experiment [3]; 1.77 (inactive) in experiment [4]; 2.09 (inactive) in [5]; 0.92 (inactive) in experiment [6]; -0.154 in experiment [7]. For the same compound, the results for the z-score in experiment [8], in experiment [9] and in experiment [10] were 0.357 (inactive), -0.446 (inactive) and -2.12, respectively. The compound also registered a composite z-score in experiment [2] of 0.235.

In the case of `[N-]=[N+]=NCc1ccccc1C[C@@]1(C(=O)NCCN2CCOCC2)N=C(c2ccc(OCCCO)cc2)O[C@@H]1c1ccccc1`, the z-score is -1.58 (inactive) in [1]; 25.3 (active) in experiment [3]; 11.7 (active) in experiment [4]; 1.44 (inactive) in experiment [5]; 1.65 (inactive) in [6]; -0.28 in experiment [7]. Moreover, the z-score was -1.48 (inactive) in [8], 0.731 (inactive) in [9] and 1.27 in experiment [10]. Also, the composite z-score in [2] turned out to be 0.546.

In the case of `CC(C)(C)OC(=O)CC[C@]1(C(N)=O)N=C(c2ccc(OCCCO)cc2)O[C@H]1c1ccccc1N=[N+]=[N-]`, the z-score in experiment [1] was 0.831 (inactive); in [3] it was 30.5 (active); in experiment [4], 32.4 (active); in experiment [5] it was 0.697 (inactive); in [6], 2.48 (inactive); in [7], -0.3. Further, the z-score is -0.285 (inactive) in experiment [8], 0.324 (inactive) in experiment [9] and -1.19 in [10]. In experiment [2], this compound displayed a composite z-score of 0.267.

`COC(=O)C(CC#Cc1ccc2c(c1)[C@]1(C(=O)N2)[C@H](C(=O)N2CCN(c3ncccn3)CC2)[C@H]2C(=O)O[C@H](c3ccccc3)[C@H](c3ccccc3)N2[C@@H]1c1ccc(O)cc1)C(=O)OC`: the z-score is -0.442 (inactive) in experiment [1]; 1.85 (inactive) in experiment [3]; 0.89 (inactive) in [4]; 0.804 (inactive) in experiment [5]; 0.0729 (inactive) in experiment [6]; -0.339 in [7]. For the same compound, the z-score in [8] is 1.52 (inactive); in experiment [9], -0.566 (inactive); in experiment [10], 0.665. The compound also came in with a composite z-score in [2] of 1.93.

`CCCCC=C[C@@H](NC(=O)C(C)(C)C)c1ccccc1`: the z-score in [1] was -2.16 (inactive); in experiment [3], 2.28 (inactive); in experiment [4] it was 1.43 (inactive); in [5], -1.46 (inactive); in experiment [6] it was 1.45 (inactive); in [7], -0.553. Moreover, the z-score in [8] is -0.312 (inactive); in [9], -2.16 (inactive); in experiment [10] it was 1.63. The compound also had a composite z-score in experiment [2] of 0.181.

As to `O=C1O[C@H](c2ccccc2)[C@H](c2ccccc2)N2[C@H]1[C@@H](C(=O)O)[C@]1(C(=O)Nc3ccc(C#CC4(O)CCCCCC4)cc31)[C@H]2c1ccccc1OCCO`, the z-score was 0.782 (inactive) in experiment [1]; -2.1 (inactive) in experiment [3]; -0.922 (inactive) in experiment [4]; -14.7 (active) in [5]; -0.743 (inactive) in experiment [6]; 0.364 in [7]. Moreover, the z-score is 2.49 (inactive) in experiment [8], -1.56 (inactive) in [9] and -1.32 in [10]. In [2], this compound gave a composite z-score of 0.708.

As to `COc1ccc([Si](C)(C)[C@H]2[C@H](CC(=O)N3CCC[C@H]3CO)O[C@@]3(C(=O)N(C)c4c(Br)cc(C)cc43)[C@@H]2C)cc1`, the z-score in experiment [1] is -0.437 (inactive); in experiment [3], 2.11 (inactive); in experiment [4], 0.179 (inactive); in experiment [5], -0.192 (inactive); in experiment [6], 0.62 (inactive); in experiment [7] it was 0.488. Further, the z-score is 0.951 (inactive) in experiment [8], 0.657 (inactive) in experiment [9] and 3.04 in [10]. In experiment [2], this compound returned a composite z-score of 1.

For the compound `O=C1NC(=O)C2C1C=CC(C(O)C(c1ccccc1)c1ccccc1)N2Nc1ccccn1` (stereo not given), the z-score in experiment [1] was -0.332 (inactive); in experiment [3] it was 0.186 (inactive); in experiment [4] it was 0.829 (inactive); in [5] it was 0.156 (inactive); in experiment [6], 0.853 (inactive); in experiment [7], -0.681. In addition, the z-score was 0.738 (inactive) in experiment [8], -2.13 (inactive) in [9] and -1.47 in [10]. The compound further came in with a composite z-score in experiment [2] of 0.228.

On to `Cc1ccc(S[C@]2(C(=O)NC(C)C)CC(=O)N(Cc3ccccc3)[C@@H]2c2ccc(CO)cc2I)cc1`, for which the z-score is 0.214 (inactive) in experiment [1]; 5.59 (inactive) in experiment [3]; 0.654 (inactive) in experiment [4]; 0.59 (inactive) in experiment [5]; 0.231 (inactive) in experiment [6]; -0.35 in experiment [7]. The z-score in experiment [8] was 0.671 (inactive); in experiment [9] it was -0.818 (inactive); in experiment [10], 1.76. Besides, the composite z-score in [2] is 0.164.

Regarding `COC(=O)[C@@]1(Cc2ccccc2)[C@H]2c3cc(C(=O)N(C)C)n(Cc4nc5ccccc5[nH]4)c3C[C@H]2CN1C(=O)c1ccccc1`, the z-score in experiment [1] is 0.989 (inactive); in [3] it was 4.51 (inactive); in experiment [4], -0.2 (inactive); in experiment [5], 0.57 (inactive); in experiment [6], -0.949 (inactive); in experiment [7] it was 0.965. The z-score is -0.273 (inactive) in experiment [8], 0.839 (inactive) in experiment [9] and -0.155 in experiment [10]. Moreover, the composite z-score in [2] was 0.0063.

As for `C=CC[C@]12N=C(c3ccc(OCCCO)cc3)O[C@H]1c1ccccc1N(CCC)C2=O`, the z-score in experiment [1] was -0.0423 (inactive); in experiment [3], 32.8 (active); in [4], 33.1 (active); in experiment [5] it was 2.98 (inactive); in [6] it was 4.84 (inactive); in experiment [7], 0.204. Also, the z-score in experiment [8] was -2.03 (inactive); in experiment [9] it was 0.00147 (inactive); in experiment [10], -1.71. The same compound came in with a composite z-score in experiment [2] of 1.26.

For the origin of these results see PubChem BioAssay.
